# Laboratory results reported in article PMC11102866, “Nucleosome-bound NR5A2 structure reveals pioneer factor mechanism by DNA minor groove anchor competition”.
# Numbering of substitutions follows the chain as printed. Names may count otherwise.
# B1: 24 (nucleosome)
# DNA 1: ATCCTGGAGAATCCCGGTGCCGAGGCTCAAGGCCAGGTCGTAGACAGCTCTAGCACCGCTTAAACGCACGTACGCGCTGTCCCCCGCGTTTTAACCGCCAAGGGGATTACTCCCTAGTCTCCAGGCACGTGTCAGATATATACATCCTGTGAT
# DNA 2: ATCACAGGATGTATATATCTGACACGTGCCTGGAGACTAGGGAGTAATCCCCTTGGCGGTTAAAACGCGGGGGACAGCGCGTACGTGCGTTTAAGCGGTGCTAGAGCTGTCTACGACCTGGCCTTGAGCCTCGGCACCGGGATTCTCCAGGAT
# modifications: reconstituted with mouse histones H2A, H2B, H3.3 and H4
# B2: 29 (nucleosome)
# DNA 1: B1 DNA 1 with T27C, C28G, A29C, A30T, G31C, G32T, C34A, T38C, G40A
# DNA 2: B1 DNA 2 with C114T, A116G, G120T, C122A, C123G, T124A, T125G, G126C, A127G
# modifications: reconstituted with mouse histones H2A, H2B, H3.3 and H4
# B3: 25 (nucleosome)
# DNA 1: B1 DNA 1 with T27C, C28T, A29C, G31A, C33G, A35C, G36A
# DNA 2: B1 DNA 2 with C118T, T119G, G121C, C123T, T125G, G126A, A127G
# modifications: reconstituted with mouse histones H2A, H2B, H3.3 and H4
# B4: 18 (nucleosome)
# DNA 1: ATCCTGGAGAATCCCGGTGCTCAAGGCCATCAATTGGTCGTAGACAGCTCTAGCACCGCTTAAACGCACGTACGCGCTGTCCCCCGCGTTTTAACCGCCAAGGGGATTACTCCCTAGTCTCCAGGCACGTGTCAGATATATACATCCTGTGAT
# DNA 2: ATCACAGGATGTATATATCTGACACGTGCCTGGAGACTAGGGAGTAATCCCCTTGGCGGTTAAAACGCGGGGGACAGCGCGTACGTGCGTTTAAGCGGTGCTAGAGCTGTCTACGACCAATTGATGGCCTTGAGCACCGGGATTCTCCAGGAT
# modifications: reconstituted with mouse histones H2A, H2B, H3.3 and H4
# B5: 23 (nucleosome)
# DNA 1: B1 DNA 1 with C26T, T27C, C28A, A30G, G32C, C34A, A35T
# DNA 2: B1 DNA 2 with T119A, G120T, C122G, T124C, G126T, A127G, G128A
# modifications: reconstituted with mouse histones H2A, H2B, H3.3 and H4
# B6: 22 (nucleosome)
# DNA 1: B1 DNA 1 with G25T, T27A, C28A, A29G, A30G, G31C, G32C, C33A, C34T, A35T
# DNA 2: B4 DNA 2 with T122G, A124C, T125C, G126T, G127T, C128G, C129A, T130C, G132C, A133G
# modifications: reconstituted with mouse histones H2A, H2B, H3.3 and H4
# B7: 21 (nucleosome)
# DNA 1: B4 DNA 1 with T21C, C22G, A24T, G25C, G26A, C27A, C28G, A29G, T30C
# DNA 2: B4 DNA 2 with A124G, T125C, G126C, G127T, C128T, C129G, T130A, G132C, A133G
# modifications: reconstituted with mouse histones H2A, H2B, H3.3 and H4
# B8: 19 (nucleosome)
# DNA 1: B4 DNA 1 with T21C, C22T, A23C, G25A, C27G, A29C, T30A
# DNA 2: B4 DNA 2 with A124T, T125G, G127C, C129T, T131G, G132A, A133G
# modifications: reconstituted with mouse histones H2A, H2B, H3.3 and H4
# B9: 26 (nucleosome)
# DNA 1: ATCCTGGAGAATCCCGGTGCCGAGGCCGTCAAGGCCATCGTAGACAGCTCTAGCACCGCTTAAACGCACGTACGCGCTGTCCCCCGCGTTTTAACCGCCAAGGGGATTACTCCCTAGTCTCCAGGCACGTGTCAGATATATACATCCTGTGAT
# DNA 2: ATCACAGGATGTATATATCTGACACGTGCCTGGAGACTAGGGAGTAATCCCCTTGGCGGTTAAAACGCGGGGGACAGCGCGTACGTGCGTTTAAGCGGTGCTAGAGCTGTCTACGATGGCCTTGACGGCCTCGGCACCGGGATTCTCCAGGAT
# modifications: reconstituted with mouse histones H2A, H2B, H3.3 and H4
# B10: 31 (nucleosome)
# DNA 1: B9 DNA 1 with T29C, C30T, A31C, G33A, G34T, C36A, T38G, C39G, G40C, T41C
# DNA 2: B9 DNA 2 with A113G, C114G, G115C, A116C, G118T, C120A, C121T, T123G, G124A, A125G
# modifications: reconstituted with mouse histones H2A, H2B, H3.3 and H4
# B11: 27 (nucleosome)
# DNA 1: B9 DNA 1 with T29C, C30T, A31C, G33A, C35G, A37C, T38A
# DNA 2: B9 DNA 2 with A116T, T117G, G119C, C121T, T123G, G124A, A125G
# modifications: reconstituted with mouse histones H2A, H2B, H3.3 and H4
# B12: 20 (nucleosome)
# DNA 1: ATCCTGGAGAATCCCGGTGCCGTCAAGGCCAAATTGGTCGTAGACAGCTCTAGCACCGCTTAAACGCACGTACGCGCTGTCCCCCGCGTTTTAACCGCCAAGGGGATTACTCCCTAGTCTCCAGGCACGTGTCAGATATATACATCCTGTGAT
# DNA 2: ATCACAGGATGTATATATCTGACACGTGCCTGGAGACTAGGGAGTAATCCCCTTGGCGGTTAAAACGCGGGGGACAGCGCGTACGTGCGTTTAAGCGGTGCTAGAGCTGTCTACGACCAATTTGGCCTTGACGGCACCGGGATTCTCCAGGAT
# modifications: reconstituted with mouse histones H2A, H2B, H3.3 and H4
# B13: 3 (nucleosome)
# DNA 1: ATCCTTCAAGGCCACGGTGCCGAGGCCGCTCAATTGGTCGTAGACAGCTCTAGCACCGCTTAAACGCACGTACGCGCTGTCCCCCGCGTTTTAACCGCCAAGGGGATTACTCCCTAGTCTCCAGGCACGTGTCAGATATATACATCCTGTGAT
# DNA 2: ATCACAGGATGTATATATCTGACACGTGCCTGGAGACTAGGGAGTAATCCCCTTGGCGGTTAAAACGCGGGGGACAGCGCGTACGTGCGTTTAAGCGGTGCTAGAGCTGTCTACGACCAATTGAGCGGCCTCGGCACCGTGGCCTTGAAGGAT
# modifications: reconstituted with mouse histones H2A, H2B, H3.3 and H4
# B14: 30 (nucleosome)
# DNA 1: ATCCTGGAGAATCCCGGTGCCGAGGCCGCTCATCAAGGCCAAGACAGCTCTAGCACCGCTTAAACGCACGTACGCGCTGTCCCCCGCGTTTTAACCGCCAAGGGGATTACTCCCTAGTCTCCAGGCACGTGTCAGATATATACATCCTGTGAT
# DNA 2: ATCACAGGATGTATATATCTGACACGTGCCTGGAGACTAGGGAGTAATCCCCTTGGCGGTTAAAACGCGGGGGACAGCGCGTACGTGCGTTTAAGCGGTGCTAGAGCTGTCTTGGCCTTGATGAGCGGCCTCGGCACCGGGATTCTCCAGGAT
# modifications: reconstituted with mouse histones H2A, H2B, H3.3 and H4
# B15: 28 (nucleosome)
# DNA 1: ATCCTGGAGAATCCCGGTGCCGAGGCCGCTTCAAGGCCAGTAGACAGCTCTAGCACCGCTTAAACGCACGTACGCGCTGTCCCCCGCGTTTTAACCGCCAAGGGGATTACTCCCTAGTCTCCAGGCACGTGTCAGATATATACATCCTGTGAT
# DNA 2: ATCACAGGATGTATATATCTGACACGTGCCTGGAGACTAGGGAGTAATCCCCTTGGCGGTTAAAACGCGGGGGACAGCGCGTACGTGCGTTTAAGCGGTGCTAGAGCTGTCTACTGGCCTTGAAGCGGCCTCGGCACCGGGATTCTCCAGGAT
# modifications: reconstituted with mouse histones H2A, H2B, H3.3 and H4
# Tests used:
# [1] = molecular target: NR5A2 wild type;histone octamer (Homo sapiens;, UniProt O00482;C0HKE1;Q6ZWY9;P84244;P62806 1-541;2-130;2-126;2-136;2-103, |); assay: SeEN-seq (EMSA of nucleosome library followed by sequencing); 0.8 uM human NR5A2; 20 mM Tris-HCl pH 7.5, 120 mM NaCl, 1 mM MgCl2, 10 uM ZnCl2, 1 mM DTT, 100 ug/ml BSA, room temperature, 30 min; 0.1 uM nucleosome library; high values mean tight binding
# [2] = molecular target: mouse Nr5a2 wild type;histone octamer (Mus musculus;, UniProt P45448;C0HKE1;Q6ZWY9;P84244;P62806 1-560;2-130;2-126;2-136;2-103, |); assay: SeEN-seq (EMSA of nucleosome library followed by sequencing); 1.2 uM mouse Nr5a2; 20 mM Tris-HCl pH 7.5, 120 mM NaCl, 1 mM MgCl2, 10 uM ZnCl2, 1 mM DTT, 100 ug/ml BSA, room temperature, 30 min; 0.1 uM nucleosome library; high values mean tight binding
Binder,binding signal [1],binding signal [2]
B1,"0.706 log2 enrichment (bound/unbound, relative to Widom 601)","0.642 log2 enrichment (bound/unbound, relative to Widom 601)"
B2,"0.778 log2 enrichment (bound/unbound, relative to Widom 601)","0.664 log2 enrichment (bound/unbound, relative to Widom 601)"
B3,"0.708 log2 enrichment (bound/unbound, relative to Widom 601)","0.587 log2 enrichment (bound/unbound, relative to Widom 601)"
B4,"1.7 log2 enrichment (bound/unbound, relative to Widom 601)","2.1 log2 enrichment (bound/unbound, relative to Widom 601)"
B5,"1.81 log2 enrichment (bound/unbound, relative to Widom 601)","2.16 log2 enrichment (bound/unbound, relative to Widom 601)"
B6,"1.02 log2 enrichment (bound/unbound, relative to Widom 601)","0.698 log2 enrichment (bound/unbound, relative to Widom 601)"
B7,"1.08 log2 enrichment (bound/unbound, relative to Widom 601)","1.08 log2 enrichment (bound/unbound, relative to Widom 601)"
B8,"1.35 log2 enrichment (bound/unbound, relative to Widom 601)","1.28 log2 enrichment (bound/unbound, relative to Widom 601)"
B9,"0.635 log2 enrichment (bound/unbound, relative to Widom 601)","0.66 log2 enrichment (bound/unbound, relative to Widom 601)"
B10,"0.845 log2 enrichment (bound/unbound, relative to Widom 601)","0.725 log2 enrichment (bound/unbound, relative to Widom 601)"
B11,"0.842 log2 enrichment (bound/unbound, relative to Widom 601)","0.575 log2 enrichment (bound/unbound, relative to Widom 601)"
B12,"1.09 log2 enrichment (bound/unbound, relative to Widom 601)","1.09 log2 enrichment (bound/unbound, relative to Widom 601)"
B13,"6.62 log2 enrichment (bound/unbound, relative to Widom 601)","5.04 log2 enrichment (bound/unbound, relative to Widom 601)"
B14,"0.787 log2 enrichment (bound/unbound, relative to Widom 601)","0.718 log2 enrichment (bound/unbound, relative to Widom 601)"
B15,"0.697 log2 enrichment (bound/unbound, relative to Widom 601)","0.72 log2 enrichment (bound/unbound, relative to Widom 601)"
